Hits are enriched below; roughly 2.6% of the tested compounds scored in any of these assays.
NFkB binder: binds human NF-kappa-B p105 on microarray. P19838. Small molecule microarray, anti-His fluorescence binding. calls only. 17,000 compounds, 1.3% hits;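 active = spot fluorescence over background significantly raised, with a chance value under 7% in all four replicate spots of the compound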;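 also: probe protein is his-tagged human p50 processed subunit at 1 µg/ml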
mut p53 react: restores mutant p53 pathway signaling in SW480 cells. SW480 PUMA-promoter luciferase, p53 mutant reactivation. activation, % at 9.98 µM. 28,000 compounds, 1.5% hits; in the data active = activation above about 52%; inconclusive = no clear call, values can overlap the other calls
Myc binder: binds human c-Myc on microarray; P01106; small molecule microarray, His-c-Myc binding, anti-His fluorescence; calls only; 17,000 compounds, 1.5% hits;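 active = spot fluorescence over background with P-value below 7% in all four replicate spots, showing protein binding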
Target sequence (P01106 whole entry, looked up): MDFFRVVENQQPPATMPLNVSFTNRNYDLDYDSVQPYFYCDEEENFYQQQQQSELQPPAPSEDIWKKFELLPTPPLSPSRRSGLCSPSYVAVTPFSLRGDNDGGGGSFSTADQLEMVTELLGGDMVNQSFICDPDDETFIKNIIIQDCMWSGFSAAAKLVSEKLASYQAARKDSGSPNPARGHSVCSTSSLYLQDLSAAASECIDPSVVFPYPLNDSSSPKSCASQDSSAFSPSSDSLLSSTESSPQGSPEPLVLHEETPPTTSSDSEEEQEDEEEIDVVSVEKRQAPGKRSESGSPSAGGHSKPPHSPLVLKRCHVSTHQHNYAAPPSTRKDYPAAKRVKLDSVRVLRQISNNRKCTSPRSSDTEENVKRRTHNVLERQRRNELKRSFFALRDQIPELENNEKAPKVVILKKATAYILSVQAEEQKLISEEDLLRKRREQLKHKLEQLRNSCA
STAT3 binder: binders of human STAT3. P40763. Small molecule microarray, His-STAT3 binding, anti-His fluorescence. calls only. 17,000 compounds, 0.2% hits. AID 624138;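 active = compounds whose four printed spots each show fluorescence over background unusually high for their array block, chance value under 7%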
mut p53 SMM: mutant p53 (human) binding | 17,000 compounds, 0.4% hits | small molecule microarray binding, anti-GST fluorescence | calls only | AID 624136;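 active = compounds whose four printed spots each glow above background more than chance allows, each with a p-value under 7%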
Of the large screens only hits and unclear results are named; the others gave an inactive call.

COc1ccc(C(=O)NCC(=O)Nc2cc(OC)ccc2OC)cc1	none
Cc1nn(Cc2c(Cl)cccc2Cl)c(C)c1NC(=O)c1noc2c1CC(C(C)(C)C)CC2 (stereo not drawn)	none (no result: NFkB binder, Myc binder, STAT3 binder, mut p53 SMM)
C[C@@H]1CCCCO[C@H](CN(C)C(=O)CCC(F)(F)F)[C@@H](C)CN([C@H](C)CO)C(=O)c2cc(NC(=O)CCC(F)(F)F)ccc2O1	NFkB binder active, Myc binder active, mut p53 SMM active
O=C(O)CSc1cn(Cc2ccccc2)c2ccccc12	none (no result: NFkB binder, Myc binder, STAT3 binder, mut p53 SMM)
C=CCOC(=O)[C@H]1[C@@H]2C(=O)O[C@@H](c3ccccc3)[C@@H](c3ccccc3)N2[C@@H](c2ccc(OCCOC(=O)[C@@H]3C[C@@H]4C(=O)N[C@@H](Cc5ccccc5)C(=O)N4[C@@H]3c3cccc(OCCO)c3)cc2)[C@]12C(=O)Nc1ccc(I)cc12	NFkB binder active (no result: mut p53 react)
O=C(NC(=S)NCc1cccnc1)c1ccc(-c2cccc(Cl)c2Cl)o1	mut p53 react 61 (no result: NFkB binder, Myc binder, STAT3 binder, mut p53 SMM)
Cn1c2ccccc2c2nnc(SCC(=O)c3ccc(Cl)cc3)nc21	Myc binder active
Cc1nc(SCC(=O)c2ccccc2)c2sc3nc4c(cc3c2n1)COC(C)(C)C4	mut p53 react 91
Cc1cc(C)c(S(=O)(=O)NCC(=O)O)c(C)c1	Myc binder active
CN1/C(=C\C=C2\C(=O)Oc3ccccc3C2=O)C(C)(C)c2ccccc21	mut p53 react 105 (no result: NFkB binder, Myc binder, STAT3 binder, mut p53 SMM)
Cc1cc(Cl)cc(Cl)c1OCC(=O)Nc1ccccc1[N+](=O)[O-]	none (no result: NFkB binder, Myc binder, STAT3 binder, mut p53 SMM)
COCC1OC(OC(C)(C)C2CCC3(C)C=C(C4CCC5C4(C)CC(O)C4OC(C(C)(C)OC6OC(CO)C(O)C(O)C6NC(C)=O)CCC45C)CCC3O2)C(NC(C)=O)C(O)C1O (stereo not drawn)	NFkB binder active, Myc binder active
CC(C)(C)c1ccc(S(=O)(=O)NCCC(=O)O)cc1	none (no result: NFkB binder, Myc binder, STAT3 binder, mut p53 SMM)
C[C@H]1CCCCO[C@H](CN(C)C(=O)CCC(F)(F)F)[C@@H](C)CN([C@@H](C)CO)C(=O)c2cc(NC(=O)CCC(F)(F)F)ccc2O1	none
O=C1O[C@H](c2ccccc2)[C@H](c2ccccc2)N2[C@H]1[C@@H](C(=O)N1CCCCCCC1)[C@]1(C(=O)Nc3ccccc31)[C@H]2c1ccc(O)cc1	NFkB binder active, Myc binder active, mut p53 SMM active (no result: mut p53 react)
Cc1ccc(NC(=O)COc2ccc(Cl)c(C)c2)c([N+](=O)[O-])c1	mut p53 react 59 (no result: NFkB binder, Myc binder, STAT3 binder, mut p53 SMM)
Cc1cc(C)c(C)c(OCC(=O)Nc2ccccc2C(N)=O)c1	mut p53 react 53 (no result: NFkB binder, Myc binder, STAT3 binder, mut p53 SMM)
O=C1O[C@@H](c2ccccc2)[C@@H](c2ccccc2)N2[C@@H](c3ccc(O)cc3)[C@]3(C(=O)Nc4ccccc43)[C@@H](C(=O)N3CCCCCCC3)[C@H]12	none (no result: mut p53 react)
COc1ccc(OC)c(NC(=O)c2ccc(CSc3nnc(C)s3)cc2)c1	mut p53 react 62
Cc1nn(C(=O)Cn2cc([N+](=O)[O-])cn2)c(C)c1Br	Myc binder active
COc1ccc(OCC(=O)Nc2cc(OC)c(Cl)cc2OC)cc1	mut p53 react 82
O=C1O[C@H](c2ccccc2)[C@H](c2ccccc2)N2[C@H]1[C@@H](C(=O)N1CCCCCCC1)[C@]1(C(=O)Nc3ccc(C#CC4(O)CCCCCC4)cc31)[C@H]2c1ccccc1OCCO	mut p53 SMM active (no result: mut p53 react)
Cc1cc(S(=O)(=O)NCC(=O)O)ccc1F	Myc binder active
O=C(CSc1nccc(=O)[nH]1)Nc1cccc(C(F)(F)F)c1	none
O=C(CSCc1ccccc1Br)Nc1cccnc1	none (no result: NFkB binder, Myc binder, STAT3 binder, mut p53 SMM)
Cc1cc(OCC(=O)Nc2ccccc2[N+](=O)[O-])ccc1Cl	mut p53 react 86 (no result: NFkB binder, Myc binder, STAT3 binder, mut p53 SMM)
Brc1ccc(-c2cnc3ccccc3n2)s1	mut p53 react 74 (no result: NFkB binder, Myc binder, STAT3 binder, mut p53 SMM)
C=CCOC(=O)[C@H]1[C@@H]2C(=O)O[C@@H](c3ccccc3)[C@@H](c3ccccc3)N2[C@@H](c2ccc(OCCOC(=O)[C@@H]3C[C@@H]4C(=O)NCC(=O)N4[C@@H]3c3ccc(O)cc3)cc2)[C@]12C(=O)Nc1ccc(I)cc12	none (no result: mut p53 react)
CC1CCC2(NC1)OC1CC3C4CC=C5CC(O[C@@H]6O[C@H](CO)[C@@H](O[C@@H]7O[C@@H](C)[C@H](O)[C@@H](O)[C@H]7O)[C@H](O)[C@H]6O)CCC5(C)C4CCC3(C)C1C2C (stereo partly drawn)	NFkB binder active
CCOC(=O)Cc1cc(=O)[nH]c(Nc2nc3ccccc3o2)n1	mut p53 react inconclusive, mut p53 SMM active
O=C(COc1cc(Cl)c(Cl)cc1Cl)Nc1ccccc1[N+](=O)[O-]	none (no result: NFkB binder, Myc binder, STAT3 binder, mut p53 SMM)
COc1ccc(CO[C@H]2O[C@H](CO)[C@@H](O)[C@H](O)[C@H]2NC(C)=O)c2cc(C)oc12	none
COc1ccc2c(c1OC)C(=O)OC2C1c2c(cc3c(c2OC)OCO3)CCN1C (stereo not drawn)	none
CC[C@H](CO)Nc1nc(NCc2ccccc2)c2ncn(C(C)C)c2n1	mut p53 react 119 (no result: NFkB binder, Myc binder, STAT3 binder, mut p53 SMM)
CCOC(=O)CSc1ncnc2c1sc1nc3c(cc12)COC(C)(C)C3	none (no result: NFkB binder, Myc binder, STAT3 binder, mut p53 SMM)
CC(C)(Sc1ccc(CCN(CCCCC2CCCCC2)C(=O)NC2CCCCC2)cc1)C(=O)O	NFkB binder active
N#Cc1ccc(NC(=O)c2ccc(Br)o2)cc1	mut p53 react 64 (no result: NFkB binder, Myc binder, STAT3 binder, mut p53 SMM)
C[C@H](CO)N1C[C@H](C)[C@@H](CN(C)Cc2ccc(-c3ccccc3)cc2)Oc2ccc(NC(=O)Nc3cccc4ccccc34)cc2CC1=O	NFkB binder active (no result: mut p53 react)
COc1ccc([Si](C)(C)[C@H]2[C@H](CCO)O[C@@]3(C(=O)N(Cc4ccccc4)c4ccc(NC(=O)[C@H](C)O)cc43)[C@@H]2C)cc1	NFkB binder active, mut p53 SMM active (no result: mut p53 react)
CC1(C)CC(=O)C2=C(C1)NC1=C(C(=O)c3ccccc31)C2c1ccc(OC(=O)CN2C(=O)C3CCCCC3C2=O)cc1 (stereo not drawn)	none
COC(=O)C(CC#Cc1ccc2c(c1)[C@]1(C(=O)N2)[C@H](c2ccc(OCCO)cc2)N2[C@H](c3ccccc3)[C@H](c3ccccc3)OC(=O)[C@H]2[C@@H]1C(=O)N1CCCCCCC1)C(=O)OC	mut p53 SMM active (no result: mut p53 react)
CCc1ccc(OCC(=O)Nc2ccccc2C(N)=O)c(Br)c1	mut p53 react 71
Cc1ccc(NC(=O)COc2ccc(C(C)(C)C)cc2)c([N+](=O)[O-])c1	none (no result: NFkB binder, Myc binder, STAT3 binder, mut p53 SMM)
Cc1c(C(=O)N(C)C2CCCCC2)sc2nc3ccc(N)cc3n12	Myc binder active
C=CCOC(=O)[C@H]1[C@@H]2C(=O)O[C@@H](c3ccccc3)[C@@H](c3ccccc3)N2[C@@H](c2ccc(OCCOC(=O)[C@@H]3C[C@@H]4C(=O)N5CCC[C@H]5C(=O)N4[C@@H]3c3cccc(OCCO)c3)cc2)[C@]12C(=O)Nc1ccccc12	none (no result: mut p53 react)
CC1=CC(=O)CC2C1(C)CCC(C)C2(C)CC/C(C)=C\C(=O)O (stereo not drawn)	none
COc1ccccc1NC(=O)c1c(C)nc(Nc2nc3ccccc3o2)nc1C	none
Cn1c(Cc2cccc3ccccc23)nnc1SCC(=O)N1CCc2ccccc21	none (no result: NFkB binder, Myc binder, STAT3 binder, mut p53 SMM)
C=CCOC(=O)[C@H]1[C@@H]2C(=O)O[C@@H](c3ccccc3)[C@@H](c3ccccc3)N2[C@@H](c2ccc(OCCOC(=O)[C@@H]3C[C@@H]4C(=O)N5CCC[C@H]5C(=O)N4[C@@H]3c3cccc(OCCO)c3)cc2)[C@]12C(=O)Nc1ccc(I)cc12	NFkB binder active (no result: mut p53 react)
O=C1c2ccccc2S(=O)(=O)N1CC(O)Cn1c2ccc(Cl)cc2c2cc(Cl)ccc21 (stereo not drawn)	none (no result: NFkB binder, Myc binder, STAT3 binder, mut p53 SMM)
Cc1ccc(S(=O)(=O)NC(C(=O)O)C(C)C)cc1 (stereo not drawn)	none (no result: NFkB binder, Myc binder, STAT3 binder, mut p53 SMM)
CC(C)n1nnc(CC(=O)NN)n1	none (no result: NFkB binder, Myc binder, STAT3 binder, mut p53 SMM)
